# “And” between values parts separate entries of the source, which are not always exact repeats. Identical values can stand only once. Counter-ions that a name gives are not always drawn. About 620 (11%) of roughly 5,800 compounds showed activity. Only a selection was taken, and actives are over-represented in it overall. Unmarked numbers belong to inactive results.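 How the source made its calls: active = score above a cut-off or among the top three wells of a plate; in these data no inactive exceeds 0.85.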
# Tested on: primary human hepatic stellate cells (donor 1)
# Assay: scaled lipid accumulation score (0 = DMSO-like, 1 = nortriptyline-like); higher = stronger HSC inactivation (lipid re-accumulation), active = hit call of the paper
# Details: 48 h
# [1] = library stock concentration: 1 mM
# [2] = library stock concentration: 3.33 mM
# [3] = library stock concentration: 10 mM
# [4] = library stock concentration: 80 uM
# [5] = library stock concentration: 400 uM
# [6] = library stock concentration: 2 mM
structure (smiles),measurement,setting,value
CCCCCCCCCCCCCC=CC(O)C(COP(=O)(O)O)NC(=O)CCCCCCC (centres undefined) [C-8 Ceramide-1-phosphate],scaled lipid accumulation score,[1],≤ 0
Nc1nc(F)nc2c1ncn2[C@@H]1O[C@H](COP(=O)(O)O)[C@@H](O)[C@@H]1O [Fludarabine Phosphate],scaled lipid accumulation score,[2],0.514
same,scaled lipid accumulation score,[3],0.748
CN1CCN(C(c2ccccc2)c2ccc(Cl)cc2)CC1 (centres undefined) [Chlorcyclizine hydrochloride],scaled lipid accumulation score,,0.377
same,scaled lipid accumulation score,library stock concentration: 5.9 mM,0.391
CN1CCN(C(c2ccccc2)c2ccccc2)CC1 [Cyclizine hydrochloride],scaled lipid accumulation score,,0.648
CN1CCN(C(c2ccccc2)c2ccccc2)CC1 [Cyclizine 2HCl],scaled lipid accumulation score,[2],≤ 0
same,scaled lipid accumulation score,[3],0.742
CN1CCCN(C(c2ccccc2)c2ccc(Cl)cc2)CC1.Cl.Cl (centres undefined) [Homochlorcyclizine dihydrochloride],scaled lipid accumulation score,,0.879 (active)
CN1CCN(C(c2ccccc2)c2ccccc2)CC1 [Cyclizine],scaled lipid accumulation score,library stock concentration: 7.5 mM,0.186
same,scaled lipid accumulation score,[3],0.521
[Cl-].[Li+] [Lithium Chloride],scaled lipid accumulation score,[3],≤ -0.07
COC(=O)C1=C(C)NC(C)=C(C(=O)OC)C1c1cccc(NC(=O)NCCCN2CCC(c3cccc(OC)c3)CC2)c1,scaled lipid accumulation score,[3],0.68
CC1CCN(c2cc(N3CCN(C)CC3)ccc2NC(=O)c2cc(C#N)c[nH]2)CC1 [listing 1 of 2 here],scaled lipid accumulation score,[4],0.044
same,scaled lipid accumulation score,[5],≤ -0.016
same,scaled lipid accumulation score,[6],≤ -0.016
CC1CCN(c2cc(N3CCN(C)CC3)ccc2NC(=O)c2cc(C#N)c[nH]2)CC1 [listing 2 of 2 here],scaled lipid accumulation score,[3],1.32 (active)
COc1cc(N2CCN(C)CC2)ccc1Nc1nc(N)c(C(=O)c2c(Cl)cccc2Cl)s1,scaled lipid accumulation score,[4],0.02
same,scaled lipid accumulation score,[5],≤ -0.009
same,scaled lipid accumulation score,[6],0.155
same,scaled lipid accumulation score,[3],0.8
"CCCC/C=C/C=C/C=C/CCCCCCCC(=O)OC [9(Z),11(E),13(E)-Octadecatrienoic Acid methyl ester]",scaled lipid accumulation score,[1],≤ 0
CC(=O)c1cc2c(cc1O)OC(C)(C)C=C2 [Eupatoriochromene],scaled lipid accumulation score,[3],0.066
C=CC(=O)N1CCC[C@@H](n2nc(-c3ccc(Oc4ccccc4)cc3)c3c(N)ncnc32)C1,scaled lipid accumulation score,[4],≤ -0.009
same,scaled lipid accumulation score,[5],0.313
same,scaled lipid accumulation score,[6],0.033
same,scaled lipid accumulation score,[2],≤ 0
same,scaled lipid accumulation score,[3],≤ 0 and 0.22
Nc1ncnc2c1c(-c1cccc(OCc3ccccc3)c1)cn2[C@H]1C[C@H](CN2CCCC2)C1,scaled lipid accumulation score,[2],1.09 (active)
Nc1ncnc2c1c(-c1ccc(Oc3ccccc3)cc1)cn2C1CCCC1,scaled lipid accumulation score,[3],≤ -0.07
Nc1ncnc2c1c(-c1cccc(OCc3ccccc3)c1)cn2[C@H]1C[C@@H](CN2CCC2)C1,scaled lipid accumulation score,[2],0.894 (active)
same,scaled lipid accumulation score,[3],1.01 (active)
Nc1ncnc2c1c(-c1cccc(OCc3ccccc3)c1)cn2C1CC(CN2CCC2)C1 (centres undefined),scaled lipid accumulation score,[4],0.167
same,scaled lipid accumulation score,[5],0.351
same,scaled lipid accumulation score,[6],0.67
same,scaled lipid accumulation score,[3],0.657
Nc1ncnc2c1c(-c1cccc(OCc3ccccc3)c1)cn2C1CC(CN2CCCC2)C1 (centres undefined),scaled lipid accumulation score,[3],0.36
COc1cc(O)c2c(c1)/C=C/C[C@H](O)[C@H](O)C(=O)/C=C\C[C@H](C)OC2=O [5z-7-oxozeaenol],scaled lipid accumulation score,[4],≤ -0.016
same,scaled lipid accumulation score,[5],≤ -0.016
same,scaled lipid accumulation score,[6],≤ -0.016
same,scaled lipid accumulation score,[3],0.613
CN1C(CCl)Nc2cc(Cl)c(S(N)(=O)=O)cc2S1(=O)=O (centres undefined),scaled lipid accumulation score,[3],0.013
CN1C(CCl)Nc2cc(Cl)c(S(N)(=O)=O)cc2S1(=O)=O (centres undefined) [Methyclothiazide],scaled lipid accumulation score,[2],≤ 0
same,scaled lipid accumulation score,[3],≤ -0.001
"COC(=O)CCC[C@H](O)[C@H](O)CO [5(S),6(R)-7-trihydroxymethyl Heptanoate]",scaled lipid accumulation score,[1],≤ 0
NC[C@@H]1CC[C@@H](N)[C@@H](O[C@H]2[C@H](O)[C@@H](O[C@H]3O[C@H](CO)[C@@H](O)[C@H](N)[C@H]3O)[C@H](N)C[C@@H]2N)O1 [Dibekacin],scaled lipid accumulation score,[3],0.108
CC(C)(C)NC[C@H](O)c1ccc(O)c(CO)c1,scaled lipid accumulation score,[3],≤ 0
CC(CCc1ccccc1)NCC(O)c1ccc(O)c(C(N)=O)c1 (centres undefined) [Labetalol HCl],scaled lipid accumulation score,[2],≤ 0
same,scaled lipid accumulation score,[3],0.464
CC(C)(C)NCC(O)c1ccc(O)c(CO)c1 (centres undefined) [Salbutamol],scaled lipid accumulation score,,≤ 0
CC(C)(C)NCC(O)c1ccc(O)c(CO)c1 (centres undefined),scaled lipid accumulation score,[3],0.076
CC(CCc1ccccc1)NCC(O)c1ccc(O)c(C(N)=O)c1 (centres undefined),scaled lipid accumulation score,[3],0.089
OCc1cc(C(O)CNCCCCCCOCCCCc2ccccc2)ccc1O (centres undefined) [Salmeterol] [listing 1 of 2 here],scaled lipid accumulation score,,0.275
same,scaled lipid accumulation score,library stock concentration: 4.8 mM,0.553
same,scaled lipid accumulation score,[3],0.62
OCc1cc(C(O)CNCCCCCCOCCCCc2ccccc2)ccc1O (centres undefined) [Salmeterol] [listing 2 of 2 here],scaled lipid accumulation score,[3],1.08 (active)
O=C(O)c1ccc2ccccc2c1O.OCc1cc(C(O)CNCCCCCCOCCCCc2ccccc2)ccc1O (centres undefined) [Salmeterol xinafoate],scaled lipid accumulation score,[3],0.978 (active)
CC(CCc1ccccc1)NCC(O)c1ccc(O)c(C(N)=O)c1 (centres undefined) [Labetalol hydrochloride],scaled lipid accumulation score,,0.321
same,scaled lipid accumulation score,[3],0.546 and 0.164
CC(C)(C)NCC(O)c1ccc(O)c(CO)c1 (centres undefined) [Albuterol hemisulfate],scaled lipid accumulation score,[3],≤ 0
O=C(CCCC[C@@H]1SC[C@@H]2NC(=O)N[C@@H]21)NCCCC[C@H](NC(=O)CCN1C(=O)C=CC1=O)C(=O)O [3-(N-Maleimidopropionyl)-biocytin],scaled lipid accumulation score,[1],≤ 0
Cc1c(C(=O)Nc2ccc(N3CCC(N4CCOCC4)CC3)c(C#N)c2)cnn1-c1ccc(Cl)cc1,scaled lipid accumulation score,[2],0.756
same,scaled lipid accumulation score,[3],0.699
C[N+]1(C)[C@@H]2C[C@@H](OC(=O)C(O)(c3cccs3)c3cccs3)C[C@H]1[C@@H]1O[C@@H]12 [Tiotropium Bromide hydrate],scaled lipid accumulation score,[2],≤ 0
same,scaled lipid accumulation score,[3],≤ 0
"CCCCC[C@H]1C=C[C@@H]2[C@@H](CC=CCCCC(=O)O1)[C@@H](O)C[C@H]2O [Prostaglandin F2.alpha. 1,15-lactone]",scaled lipid accumulation score,[1],≤ 0
"CCCCC/C=C/C=C1/C=CC(=O)[C@@H]1CCCCCCC(=O)O [15-deoxy-.DELTA.12,14-Prostaglandin A1]",scaled lipid accumulation score,[1],≤ 0
CC(C)C[C@H](NC(=O)CNC(=O)c1cc(Cl)ccc1Cl)B1OC(=O)CC(CC(=O)O)(C(=O)O)O1 (some centres undefined),scaled lipid accumulation score,[2],≤ 0
same,scaled lipid accumulation score,[3],0.118
OCC1OC(n2cnc3c(NC4CCCCC4)ncnc32)C(O)C1O (centres undefined) [N6-Cyclohexyladenosine],scaled lipid accumulation score,[3],0.037
Cc1cccc(CCN2CCC(C(=O)c3ccc(NS(C)(=O)=O)cc3)CC2)n1 [E-4031 dihydrochloride],scaled lipid accumulation score,[3],≤ 0
Cc1cccc(CCN2CCC(C(=O)c3ccc(NS(C)(=O)=O)cc3)CC2)n1,scaled lipid accumulation score,library stock concentration: 9.9 mM,0.011
Fc1ccc(Cl)cc1-c1nc(Nc2ccncc2)c2nccnc2n1,scaled lipid accumulation score,[3],≤ -0.001
O=C1c2ccccc2C(=O)C1c1ccccc1 [Phenindione],scaled lipid accumulation score,,≤ 0
same,scaled lipid accumulation score,[2],≤ 0
same,scaled lipid accumulation score,library stock concentration: 9 mM,0.014
same,scaled lipid accumulation score,[3],≤ 0
O=C1C=CC(=O)C2=C1C1c3ccccc3C2c2ccccc21,scaled lipid accumulation score,[3],0.953 (active)
"CCCCCC(O)C=CC1C2CC(CO2)C1CCCCCCC(=O)O (stereo not drawn) [9,11-methane-epoxy Prostaglandin F1.alpha.]",scaled lipid accumulation score,[1],0.048
O=C(NC1CCN(CCCCC2(C(=O)NCC(F)(F)F)c3ccccc3-c3ccccc32)CC1)c1ccccc1-c1ccc(C(F)(F)F)cc1 [Lomitapide] [listing 1 of 2 here],scaled lipid accumulation score,[2],1.05 (active)
O=C(Nc1ccc2c(c1)CCN(Cc1ncn[nH]1)C2)c1ccccc1-c1ccc(C(F)(F)F)cc1,scaled lipid accumulation score,[3],≤ 0
O=C(NC1CCN(CCCCC2(C(=O)NCC(F)(F)F)c3ccccc3-c3ccccc32)CC1)c1ccccc1-c1ccc(C(F)(F)F)cc1 [Lomitapide] [listing 2 of 2 here],scaled lipid accumulation score,[3],≤ 0
N[C@@H]1CCCN(c2c(/C=C3\SC(=O)NC3=O)cccc2-c2ccccc2)C1,scaled lipid accumulation score,[4],≤ 0
same,scaled lipid accumulation score,[5],≤ 0
same,scaled lipid accumulation score,[6],0.016
same,scaled lipid accumulation score,[2],0.072
same,scaled lipid accumulation score,[3],0.072 and 0.486
"CC(C)(C)c1cc(O)c(C(C)(C)C)cc1O [2,5-Ditertbutylhydroquinone]",scaled lipid accumulation score,library stock concentration: 22.5 mM,0.463
O=C(O)Cc1cccc(OCCCN(Cc2cccc(C(F)(F)F)c2Cl)CC(c2ccccc2)c2ccccc2)c1 [GW 3965 hydrochloride],scaled lipid accumulation score,[3],≤ -0.001
CC(=O)OCC(=O)NCCCOc1cccc(CN2CCCCC2)c1,scaled lipid accumulation score,[3],≤ 0
c1ccc2sc(N3CCN(Cc4ccc5c(c4)OCO5)CC3)nc2c1 [2-[1-(4-Piperonyl)piperazinyl]benzothiazole],scaled lipid accumulation score,[3],≤ 0
O=C(O)/C=C\C(=O)O.O=C(O)/C=C\C(=O)O.c1cc(CN2CCCCC2)cc(OCCCNc2nc3ccccc3s2)c1 [Zolantidine dimaleate],scaled lipid accumulation score,[3],1.5 (active)
O=C(O)Cc1cccc(OCCCN(Cc2cccc(C(F)(F)F)c2Cl)CC(c2ccccc2)c2ccccc2)c1,scaled lipid accumulation score,[2],≤ 0
same,scaled lipid accumulation score,[3],0.181
CC(=O)OCC(=O)NCCCOc1cccc(CN2CCCCC2)c1 [Roxatidine Acetate HCl],scaled lipid accumulation score,,0.032
same,scaled lipid accumulation score,[2],≤ 0
same,scaled lipid accumulation score,[3],≤ 0
O=C(O)/C=C\C(=O)O.O=C(O)/C=C\C(=O)O.c1cc(CN2CCCCC2)cc(OCCCNc2nc3ccccc3s2)c1,scaled lipid accumulation score,[3],1.03 (active)
CC(=O)OCC(=O)NCCCOc1cccc(CN2CCCCC2)c1 [Roxatidine acetate HCl],scaled lipid accumulation score,library stock concentration: 5.7 mM,≤ 0

# Reference: the supplement of paper PMC9135407
